# Tests used:
# Settings in all cases: concentration: 1 μM, replicates: in singlicate; n = 1
# MAP3K15 = test system: MAP3K15
# MAP3K1 = test system: MAP3K1
# MAP3K2 = test system: MAP3K2
# MAP3K3 = test system: MAP3K3
# MAP3K4 = test system: MAP3K4
# MAP4K2 = test system: MAP4K2
# MAP4K3 = test system: MAP4K3
# MAP4K4 = test system: MAP4K4
# MAP4K5 = test system: MAP4K5
# MAPKAPK2 = test system: MAPKAPK2
# MAPKAPK5 = test system: MAPKAPK5
# MARK1 = test system: MARK1
# MARK2 = test system: MARK2
# MARK3 = test system: MARK3
# MARK4 = test system: MARK4
# MAST1 = test system: MAST1
# MEK1 = test system: T1, MEK1
# T1 construct: gene MAP2K1
# MEK2 = test system: T2, MEK2
# T2 construct: gene MAP2K2
# MEK3 = test system: T3, MEK3
# T3 construct: gene MAP2K3
# MEK4 = test system: T4, MEK4
# T4 construct: gene MAP2K4
# 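Also: KINOMEscan kinase panel screen.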
Compound,%Inh (MAP3K15),%Inh (MAP3K1),%Inh (MAP3K2),%Inh (MAP3K3),%Inh (MAP3K4),%Inh (MAP4K2),%Inh (MAP4K3),%Inh (MAP4K4),%Inh (MAP4K5),%Inh (MAPKAPK2),%Inh (MAPKAPK5),%Inh (MARK1),%Inh (MARK2),%Inh (MARK3),%Inh (MARK4),%Inh (MAST1),%Inh (MEK1),%Inh (MEK2),%Inh (MEK3),%Inh (MEK4)
CSc1cccc2c(-c3ccncn3)c(-c3ccc(F)cc3)nn12 [GW514786],21%,14%,0%,0%,0%,0%,0%,2%,0%,67%,0%,0%,0%,0%,0%,0%,0%,0%,0%,4%
CC(=O)N1CCN(c2ccc(Nc3nccc(-c4sc(C(C)C)nc4-c4cccc(NS(=O)(=O)c5cccc(Cl)c5)c4)n3)cn2)CC1 [GSK1660437],16%,12%,0%,7%,0%,8%,10%,13%,54%,19%,0%,0%,0%,0%,12%,0%,1%,0%,23%,99.2%
Fc1ccc(-c2ncn(C3CCNCC3)c2-c2ccnc(Oc3ccc(-c4ccccc4)cc3)n2)cc1 [SB-245391],22%,25%,22%,29%,14%,44%,3%,9%,26%,0%,0%,25%,23%,23%,25%,36%,15%,19%,18%,15%
Cc1ccc(C(=O)N2CC[C@@H](O)C2)cc1-n1c(C)cc(OCc2ccc(F)cc2F)c(Br)c1=O,0%,0%,0%,0%,0%,0%,0%,6%,8%,0%,0%,0%,0%,0%,0%,0%,0%,36%,0%,0%
Cc1cccc(NC(=O)Nc2ccc(Oc3ncnc4ccn(C)c34)cc2)c1,0%,0%,0%,0%,0%,0%,0%,0%,0%,0%,0%,0%,0%,6%,0%,0%,0%,29%,5%,0%
COc1cccc(C(=O)Nc2cccc(Oc3ccc4nc(NC(=O)C5CC5)cn4n3)c2)c1,0%,9%,0%,24%,10%,0%,69%,48%,49%,0%,0%,17%,0%,0%,10%,0%,28%,43%,15%,0%
COc1ccc(Nc2nccc(NCCNC(=O)c3cc4ccccc4s3)n2)cc1 [GSK1379896],0%,15%,0%,0%,24%,0%,0%,1%,8%,2%,0%,0%,0%,4%,0%,0%,0%,0%,0%,16%
Oc1cc(Nc2ccnc3cc(I)ccc23)ccc1F [GW552771],11%,7%,9%,0%,0%,0%,0%,67%,100%,24%,0%,0%,0%,0%,5%,20%,0%,0%,11%,34%
O=C(Nc1n[nH]c2cc(-c3ccoc3)ccc12)C1CC1 [SB-738481],10%,0%,3%,50%,17%,2%,0%,10%,0%,0%,10%,11%,15%,0%,0%,37%,2%,18%,23%,3%
CC(C)c1nc(-c2cccc(NS(=O)(=O)c3c(F)cccc3F)c2F)c(-c2ccnc(Nc3ccc(N4CCOCC4)nc3)n2)s1 [GSK2008607],0%,15%,97.7%,80%,91.7%,0%,88%,40%,88%,0%,0%,0%,24%,0%,80%,0%,0%,64%,57%,100%

# Source: publication PMC5540273 (PLoS ONE, 2017)
